From PubChem BioAssay (NCI)
About 79,000 compounds went through this panel and 15% of them were active in at least one assay; those are over-represented in the sample as a whole. Unmarked numbers belong to inactive results. Calls of active or inactive are those of the source. Cut-off read from the data, not from the text of the source: active = growth inhibition above about 70%; inactive = the rest.

Experiments:
[1] = NCI Yeast Anticancer Drug Screen. Data for the rad50 strain (AID 155);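 note: 0% = growth of vehicle-only cultures of the same strain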; conditions: S. cerevisiae rad50 strain growth inhibition; at 50.0 µM; hits give high values
Outline: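 Yeast carrying a defined DNA repair defect were exposed to test compounds, and growth was compared with vehicle-treated controls to give percent inhibition.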

[2] = NCI Yeast Anticancer Drug Screen. Data for the mec2-1 strain (AID 157); conditions: S. cerevisiae mec2-1 strain, at 50.0 µM, hits give high values
Outline: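 mec2-1 yeast strain, carrying an alteration in DNA damage repair or cell cycle control, was exposed to compounds; growth inhibition was measured relative to vehicle-treated controls.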

[3] = NCI Yeast Anticancer Drug Screen. Data for the sgs1 mgt1 strain (AID 161);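 note: 0% = growth of cultures given vehicle only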; conditions: S. cerevisiae sgs1 mgt1 strain, at 50.0 µM, hits give high values
Outline: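 Percent growth inhibition was derived by comparing compound-exposed mutant yeast with vehicle-exposed cultures. The strain carries alterations in DNA damage repair.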

[4] = NCI Yeast Anticancer Drug Screen. Data for the cln2 rad14 strain (AID 165);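 note: 0% = growth equal to vehicle treated cultures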; conditions: S. cerevisiae cln2 rad14 strain, at 50.0 µM, hits give high values
Outline: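 Yeast carrying cln2 and rad14 alterations (cell cycle control and DNA damage repair) were exposed to compounds. Growth inhibition was measured against vehicle-treated controls.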

[5] = NCI Yeast Anticancer Drug Screen. Data for the bub3 strain (AID 167); conditions: S. cerevisiae bub3 mutant strain, at 50.0 µM, hits give high values
Outline: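 Compounds were applied to a genetically altered yeast strain carrying a cell-cycle control defect. Growth inhibition was scored against vehicle-treated controls.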

[6] = NCI Yeast Anticancer Drug Screen. Data for the mlh1 rad18 strain (AID 175); conditions: S. cerevisiae mlh1 rad18 strain growth inhibition; at 50.0 µM; hits give high values
Outline: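 Growth inhibition of the yeast strain was measured after compound exposure and expressed relative to vehicle-treated controls. The strain carries defined defects in DNA damage repair.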

Structure (SMILES) | growth inhibition [1] | growth inhibition [2] | growth inhibition [3] | growth inhibition [4] | growth inhibition [5] | growth inhibition [6]
Oc1ccc(Br)cc1C=Nc1ccccc1 | 26.3% | 18.9% | 40.8% | 29.4% | 26.2% | 14.9%
O=C1C2=C(CCCC2)Nc2cccc3ncn1c23 | -25.9% | -39% | -56.8% | -20.4% | -38.4% | -40.2%
NC(=O)/C=C/c1cccnc1 | 4.6% | -0.65% | -7.75% | -34.1% | 11% | 13%
CC(=O)Oc1ccc(/C=C/c2ccccn2)cc1 | 6.6% | -1.75% | -1.5% | -55.1% | 3.75% | 15.3%
O=[N+]([O-])c1ccc(N=P(c2ccccc2)(c2ccccc2)c2ccccc2)n2nnnc12 | 1.25% | -27.8% | -4.65% | -10.2% | -15.2% | -6.85%
CCC1(CC)C(=O)NN(C(=O)c2ccccc2)C1=O | 19.3% | -20.1% | 28.4% | 13.6% | -4.45% | -43.4%
O=C(O)C(Cc1ccccc1)c1ccccc1 (stereo not given) | -39.4% | -12.4% | -11.8% | -21.4% | 9.4% | 2.85%
COc1ccccc1N=Nc1c(O)n(-c2ccccc2C)c(=S)n(-c2ccccc2OC)c1=O | 38.4% | -9.7% | 19.1% | -12.8% | -3.95% | 3.2%
C=CCC1(C(=O)OC)CCC/C(=N\O)C1 (stereo not given) | 7.5% | -17.8% | -19.4% | 4.1% | -26.9% | -3.45%
CN(Nc1c([N+](=O)[O-])cc([N+](=O)[O-])cc1[N+](=O)[O-])c1ccc2ccccc2c1 | 14.2% | 7.3% | 21.4% | 24.2% | 7.2% | 8.35%
CCOC(=O)C(C=C(C)C)(CC)C(=O)OCC | 2.5% | -17% | -5.7% | -4.55% | -17.1% | -21.9%
CCCCCCCCCCCCCCOc1ccc(S(=O)(=O)/N=C(\N)NC(N)=NCCCCCCCCCC)cc1 | 30.2% | -9.6% | 10.2% | -21.1% | -2.2% | 2.15%
Cc1ccc(Oc2ccc(C(=O)c3cccc(C(=O)c4ccc(Oc5ccc(C)cc5)cc4)n3)cc2)cc1 | -18.6% | 2.05% | -38.2% | -28.2% | -15.3% | -24.9%
CCOC(=O)NC(=O)c1cn(C2OC(COC(=O)CCCCCCCCC(=O)OCC3OC(n4cc(C(=O)NC(=O)OCC)c(=O)[nH]c4=O)C4OC(C)(C)OC34)C3OC(C)(C)OC32)c(=O)[nH]c1=O (stereo not given) | -42.9% | -39.5% | -27.9% | 10.9% | -16.1% | -24.9%
COC(CC(=O)O)CC(C)CC(C)(C)C (stereo not given) | 48.5% | 15.8% | 38% | 18.9% | 24.9% | 40.1%
CC(=O)OCCCC(=O)Nc1cc([N+](=O)[O-])ccc1OCc1ccccc1 | 12.4% | -3.35% | 3.45% | -6.35% | 5.7% | 8.45%
CC(=O)OCc1cccc(O)c1C(=O)CCC=C(C)C | -4.4% | -17.1% | 8.15% | -10.9% | -6.7% | -63.5%
CC/C=C(C)/C=N\NC(=O)c1ccc[n+](C)c1 | 21.8% | 12.6% | 17.6% | 23.6% | -3.9% | 2.55%
C[P+](C)(C)c1ccccc1 | -16.6% | 4% | 4.95% | -22.2% | 3.15% | -3.7%
CCOC(=O)CC(=O)Nc1cc(C)cc(C)n1 | 2.1% | 14.5% | 9.5% | 32.6% | 25.1% | 5.7%

Structure (SMILES) | growth inhibition [1] | growth inhibition [2] | growth inhibition [3] | growth inhibition [4] | growth inhibition [5] | growth inhibition [6]
CNCc1cccc(OC)c1OC | -1.05% | -5.4% | -2.35% | -0.6% | 16.2% | -2.7%
CN(c1ccccc1)C1C(=O)N(c2ccccc2)C1/C=C/c1ccccc1 (stereo not given) | -8.7% | 0.8% | 13.3% | 29.4% | 11.9% | 39.1%
CC(=O)OC1C(C)OC(n2cnc3c(=O)[nH]cnc32)C(OC(C)=O)C1OC(C)=O (stereo not given) | 37.1% | 9.25% | 16.4% | -7.3% | 6.25% | 27.8%
COc1ccccc1/C=C(\S)C(=O)O | -18.9% | -6.9% | -19.3% | -43.5% | -12.7% | 8.45%
O=C(N/N=C/c1ccc(Cl)cc1)c1ccccc1NC(=O)C1CC1 | -3.85% | -14.2% | 28% | -23.6% | 11.8% | 33.2%
BrC1(C2(Br)N(c3ccccc3)CCN2c2ccccc2)N(c2ccccc2)CCN1c1ccccc1 | 53% | -1.55% | 42.4% | 10.2% | 2% | 11.6%
CC(=O)OC12CC(C)C3(O)C4C=C(C)C(=O)[C@@]4(O)CC(CO)=C[C@H]3C1C2(C)C (stereo not given in full) | -4.3% | -6.15% | 9.95% | 5.35% | 6.8% | 2.05%
C/C(CC(C)(C)C)=N/NS(=O)(=O)c1ccc(C)cc1 | 7.7% | -1.6% | 9.8% | 1.75% | 5.45% | 12.7%
NCCNCCCCCCCCCCCCOS(=O)(=O)O | -32.8% | -23.6% | -6.35% | -15.3% | -25% | -11.4%
CN(C)S(=O)(=O)c1cccc([N+](=O)[O-])c1 | 17.5% | 7.5% | 18.1% | 8.5% | -6.3% | 8.8%
BrCCCOc1ccccc1Br | 14.6% | -11.2% | 1.6% | -32.1% | 4.2% | 14.2%
CC1CC=[N+]([O-])C1(C)C (stereo not given) | -6.6% | -18.1% | 14.2% | -12.2% | 16.7% | -11.1%
CCOC(=O)c1nc2cc(C(F)(F)F)ccc2nc1Nc1ccc(OC)c(OC)c1 | -18.1% | -6.15% | -16.9% | -12.4% | -12.8% | -14%
S=c1nc[nH]c2c1CN(Cc1ccccc1)CC2 | -43.6% | -2.25% | 4.6% | -23.4% | -4.95% | -6.8%
CC(C)=Nn1cnc(C(=N)C#N)c1N | 22.9% | 3.5% | -0.9% | 14.5% | 4.8% | -7.45%
Cc1cc(O)c2c(c1)C[C@@H](O)C1=C2C(=O)c2c(O)ccc(OC3CC(O)C(OC4CC(OC5CCC(OC6CC(O)C(OC7CC(OC8CCC(O)C(C)O8)C(O)C(C)O7)C(C)O6)C(C)O5)C(O)C(C)O4)C(C)O3)c2C1=O (stereo not given in full) | 88.5% (active) | 90.6% (active) | 90.1% (active) | 84.8% (active) | 86.6% (active) | 88.5% (active)
COc1ccc(-c2cc(-c3ccc(OC)cc3)cc(-c3ccc(OC)cc3)c2)cc1 | -19.5% | -22.8% | -14.9% | -27.8% | -14% | -16.6%
CCOC(=O)CC(=O)CC | 8.5% | -16.6% | -18.8% | 7.55% | -6.45% | 3.25%
CCCCCC1OCC(C)(C)CO1 | 3.95% | -2.05% | -5.45% | -9.3% | -3.05% | -9.6%
CC(=O)Nc1ccc([N+](=O)[O-])cc1[N+](=O)[O-] | 3.35% | -10.9% | -4.05% | -37.9% | -15.6% | 3.95%
